From PubChem BioAssay
The source made the active and inactive calls.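 How the source made its calls: active means normalized viability below 100% at a tested concentration; inactive means the rest.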

Assay: ovarian cancer cell viability with rucaparib, profiling panel, oncology-focused library, rucaparib conditional (AID 1508598)
Settings: patient-derived ovarian cancer cells, CellTiter-Glo viability, 144 h; at 0.0195 µM; OCI-P5x cells; without rucaparib; active compounds read low

Row | Compound | viability
1 | O=c1[nH]c(=O)n([C@@H]2C[C@H](O)[C@@H](CO)O2)cc1F | 100% (active)
2 | COc1cccc2c1C(=O)c1c(O)c3c(c(O)c1C2=O)C[C@@](O)(C(C)=O)C[C@H]3O[C@H]1C[C@H](N)[C@H](O)[C@H](C)O1 | 43% (active)
3 | C[C@]12CC[C@H]3c4ccc(O)cc4CC[C@H]3[C@@H]1CC[C@H]2O | 112% (inactive)
4 | CC1=C(/C=C/C(C)=C\C=C\C(C)=C/C(=O)O)C(C)(C)CCC1 | 97.6% (active)
5 | CC(C)CC(CC(=O)NO)C(=O)N[C@@H](Cc1ccc2ccccc2c1)C(=O)N[C@@H](C)C(=O)NCCN (stereo partly specified) | 100% (active)
6 | COc1cccc2c1C(=O)c1c(O)c3c(c(O)c1C2=O)C[C@@](O)(C(=O)CO)C[C@H]3O[C@H]1C[C@H](N)[C@@H](O)[C@H](C)O1 | 54.5% (active)
7 | COc1ccc(C2=N[C@H](c3ccc(Cl)cc3)[C@@H](c3ccc(Cl)cc3)N2C(=O)N2CCNC(=O)C2)c(OC(C)C)c1 | 86.4% (active)
8 | CO[C@H]1C[C@H]2CC[C@@H](C)[C@@](O)(O2)C(=O)C(=O)N2CCCC[C@H]2C(=O)O[C@H]([C@H](C)C[C@@H]2CC[C@H](OC(=O)C(C)(CO)CO)[C@H](OC)C2)CC(=O)[C@H](C)/C=C(\C)[C@@H](O)[C@@H](OC)C(=O)[C@H](C)C[C@H](C)/C=C/C=C/C=C/1C | 58.4% (active)
9 | O=C(O)c1cc(I)ccc1NC(=O)[C@H](Cc1ccccc1)NCc1ccccc1 | 99.8% (active)
10 | Nc1ncn([C@@H]2O[C@H](CO)[C@@H](O)[C@@H]2O)c(=O)n1 | 119% (inactive)
11 | CO[C@H]1C[C@@H]2CC[C@@H](C)[C@@](O)(O2)C(=O)C(=O)N2CCCC[C@H]2C(=O)O[C@H]([C@H](C)C[C@@H]2CC[C@@H](O)[C@H](OC)C2)CC(=O)[C@H](C)/C=C(\C)[C@@H](O)[C@H](OC)C(=O)[C@H](C)C[C@H](C)/C=C/C=C/C=C/1C | 62.5% (active)
12 | CC(=O)OCC(=O)[C@]1(O)[C@H](C)C[C@H]2[C@@H]3CCC4=CC(=O)C=C[C@]4(C)[C@]3(F)[C@H](O)C[C@@]21C | 99.6% (active)
13 | CC[C@]1(O)C[C@@H]2CN(CCc3c([nH]c4ccccc34)[C@@](C(=O)OC)(c3cc4c(cc3OC)N(C=O)[C@H]3[C@@](O)(C(=O)OC)[C@H](OC(C)=O)[C@]5(CC)C=CCN6CC[C@@]43[C@@H]65)C2)C1 | 14.5% (active)
14 | C[C@@]12CC[C@H]3c4ccc(O)cc4C[C@@H](CCCCCCCCCS(=O)CCCC(F)(F)C(F)(F)F)[C@H]3[C@@H]1CC[C@@H]2O (stereo partly specified) | 122% (inactive)
15 | CC(=O)O[C@@]1(C(C)=O)CC[C@H]2[C@@H]3C[C@H](C)C4=CC(=O)CC[C@]4(C)[C@@H]3CC[C@@]21C | 113% (inactive)
16 | CC(=O)O[C@]12CO[C@@H]1C[C@H](O)[C@]1(C)C(=O)[C@H](O)C3=C(C)[C@H](OC(=O)[C@H](O)[C@@H](NC(=O)OC(C)(C)C)c4ccccc4)C[C@](O)([C@H](OC(=O)c4ccccc4)C21)C3(C)C (stereo partly specified) | 16.8% (active)
17 | CCC1=CC2CN(C1)Cc1c([nH]c3ccccc13)[C@@](C(=O)OC)(c1cc3c(cc1OC)N(C)[C@H]1[C@@](O)(C(=O)OC)[C@H](OC(C)=O)[C@]4(CC)C=CCN5CC[C@@]31[C@H]54)C2 (stereo partly specified) | 16.3% (active)
18 | CC(=O)O[C@H]1C(=O)[C@@]2(C)C([C@H](OC(=O)c3ccccc3)[C@]3(O)C[C@H](OC(=O)[C@H](O)[C@@H](NC(=O)c4ccccc4)c4ccccc4)C(C)=C1C3(C)C)[C@]1(OC(C)=O)CO[C@@H]1C[C@H]2O (stereo partly specified) | 16.9% (active)

Same assay, conditions: patient-derived ovarian cancer cells, CellTiter-Glo viability, 144 h; at 0.0781 µM; OCI-C5x cells; with rucaparib 10 µM; active compounds read low; 100% = cells with rucaparib alone

Row | Compound | viability
19 | O=c1[nH]c(=O)n([C@@H]2C[C@H](O)[C@@H](CO)O2)cc1F | 109% (inactive)
20 | COc1cccc2c1C(=O)c1c(O)c3c(c(O)c1C2=O)C[C@@](O)(C(C)=O)C[C@H]3O[C@H]1C[C@H](N)[C@H](O)[C@H](C)O1 | 180% (inactive)
21 | C[C@]12CC[C@H]3c4ccc(O)cc4CC[C@H]3[C@@H]1CC[C@H]2O | 100% (inactive)
22 | CC1=C(/C=C/C(C)=C\C=C\C(C)=C/C(=O)O)C(C)(C)CCC1 | 105% (inactive)
23 | CC(C)CC(CC(=O)NO)C(=O)N[C@@H](Cc1ccc2ccccc2c1)C(=O)N[C@@H](C)C(=O)NCCN (stereo partly specified) | 132% (inactive)
24 | COc1cccc2c1C(=O)c1c(O)c3c(c(O)c1C2=O)C[C@@](O)(C(=O)CO)C[C@H]3O[C@H]1C[C@H](N)[C@@H](O)[C@H](C)O1 | 103% (inactive)
25 | COc1ccc(C2=N[C@H](c3ccc(Cl)cc3)[C@@H](c3ccc(Cl)cc3)N2C(=O)N2CCNC(=O)C2)c(OC(C)C)c1 | 120% (inactive)
26 | CO[C@H]1C[C@H]2CC[C@@H](C)[C@@](O)(O2)C(=O)C(=O)N2CCCC[C@H]2C(=O)O[C@H]([C@H](C)C[C@@H]2CC[C@H](OC(=O)C(C)(CO)CO)[C@H](OC)C2)CC(=O)[C@H](C)/C=C(\C)[C@@H](O)[C@@H](OC)C(=O)[C@H](C)C[C@H](C)/C=C/C=C/C=C/1C | 93.3% (active)
27 | O=C(O)c1cc(I)ccc1NC(=O)[C@H](Cc1ccccc1)NCc1ccccc1 | 124% (inactive)
28 | Nc1ncn([C@@H]2O[C@H](CO)[C@@H](O)[C@@H]2O)c(=O)n1 | 117% (inactive)
29 | CO[C@H]1C[C@@H]2CC[C@@H](C)[C@@](O)(O2)C(=O)C(=O)N2CCCC[C@H]2C(=O)O[C@H]([C@H](C)C[C@@H]2CC[C@@H](O)[C@H](OC)C2)CC(=O)[C@H](C)/C=C(\C)[C@@H](O)[C@H](OC)C(=O)[C@H](C)C[C@H](C)/C=C/C=C/C=C/1C | 103% (inactive)
30 | CC(=O)OCC(=O)[C@]1(O)[C@H](C)C[C@H]2[C@@H]3CCC4=CC(=O)C=C[C@]4(C)[C@]3(F)[C@H](O)C[C@@]21C | 118% (inactive)
31 | CC[C@]1(O)C[C@@H]2CN(CCc3c([nH]c4ccccc34)[C@@](C(=O)OC)(c3cc4c(cc3OC)N(C=O)[C@H]3[C@@](O)(C(=O)OC)[C@H](OC(C)=O)[C@]5(CC)C=CCN6CC[C@@]43[C@@H]65)C2)C1 | 36.6% (active)
32 | C[C@@]12CC[C@H]3c4ccc(O)cc4C[C@@H](CCCCCCCCCS(=O)CCCC(F)(F)C(F)(F)F)[C@H]3[C@@H]1CC[C@@H]2O (stereo partly specified) | 114% (inactive)
33 | CC(=O)O[C@@]1(C(C)=O)CC[C@H]2[C@@H]3C[C@H](C)C4=CC(=O)CC[C@]4(C)[C@@H]3CC[C@@]21C | 106% (inactive)
34 | CC(=O)O[C@]12CO[C@@H]1C[C@H](O)[C@]1(C)C(=O)[C@H](O)C3=C(C)[C@H](OC(=O)[C@H](O)[C@@H](NC(=O)OC(C)(C)C)c4ccccc4)C[C@](O)([C@H](OC(=O)c4ccccc4)C21)C3(C)C (stereo partly specified) | 38.2% (active)
35 | CCC1=CC2CN(C1)Cc1c([nH]c3ccccc13)[C@@](C(=O)OC)(c1cc3c(cc1OC)N(C)[C@H]1[C@@](O)(C(=O)OC)[C@H](OC(C)=O)[C@]4(CC)C=CCN5CC[C@@]31[C@H]54)C2 (stereo partly specified) | 40.3% (active)
36 | CC(=O)O[C@H]1C(=O)[C@@]2(C)C([C@H](OC(=O)c3ccccc3)[C@]3(O)C[C@H](OC(=O)[C@H](O)[C@@H](NC(=O)c4ccccc4)c4ccccc4)C(C)=C1C3(C)C)[C@]1(OC(C)=O)CO[C@@H]1C[C@H]2O (stereo partly specified) | 34.2% (active)
